# The list is not random: actives were taken first. Their share in the collection is about 2.4%.
# D2 PAM-1: positive allosteric modulators of human D2 dopamine receptor; DiscoveRx D2 beta-arrestin cells, luminescence, 90 min; 100% = 57 uM dopamine signal; potentiation, % (test concentration not listed); 0.23% of 360,000 active; AID 624464; in the data active = potentiation above about 50%; inconclusive = mostly about 30% to 49%
# Target sequence (P14416 whole entry, looked up): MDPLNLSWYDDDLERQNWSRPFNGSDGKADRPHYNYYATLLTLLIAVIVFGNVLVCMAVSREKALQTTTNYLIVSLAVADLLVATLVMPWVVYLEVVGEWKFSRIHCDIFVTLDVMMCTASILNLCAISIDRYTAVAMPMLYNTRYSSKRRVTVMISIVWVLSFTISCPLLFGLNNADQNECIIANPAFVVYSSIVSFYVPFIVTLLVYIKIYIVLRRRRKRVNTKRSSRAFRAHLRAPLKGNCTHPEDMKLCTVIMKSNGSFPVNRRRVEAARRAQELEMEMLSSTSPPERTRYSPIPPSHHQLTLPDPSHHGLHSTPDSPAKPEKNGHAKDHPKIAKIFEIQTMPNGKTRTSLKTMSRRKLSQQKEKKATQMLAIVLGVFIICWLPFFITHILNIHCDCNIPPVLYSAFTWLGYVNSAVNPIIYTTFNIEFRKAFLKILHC
#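 PathHunter D2 cells, attached overnight at 37 deg C, received compound in DMSO plus dopamine at EC20 (50 nM final) for 90 min at 37 deg C. Beta-arrestin recruitment was read as luminescence after 1 h with detection reagent at ambient temperature.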
# D2 ag-1: agonists of human D2 dopamine receptor; HEK293 T-REx D2 cells, calcium flux agonist mode; activation, % at 2 µM; 0.53% of 340,000 active; AID 485358;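 active = activation over 3 SD above normal in the single-dose calcium agonist read, cut at about 30% in these data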
#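 Agonism is scored from calcium flux in a force-coupled, inducible HEK293 cell line expressing D2, read kinetically for 180 s after compound addition against dopamine controls.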
# D2 ag-2: human D2 receptor agonism in beta-arrestin assay. P14416. DiscoveRx PathHunter D2 beta-arrestin, luminescence, 90 min; 100% = 57 uM dopamine signal. activation, % (test concentration not listed). 0.084% of 360,000 active; in the data active = activation above about 40%; inconclusive = between about 15% and that limit
#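 DiscoveRx PathHunter D2 beta-arrestin cells (2,100/well) attached overnight, then compound-stimulated 90 min at 37 C in HBSS/10 mM HEPES/0.1% Tween-20 buffer; beta-galactosidase complementation read by luminescence after 1 h at ambient temperature. Dopamine 57 uM final (EC100) as control.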
# D2 antag: antagonizes the human D2 dopamine receptor. P14416. HEK293 TREx D2 cells, calcium flux, dopamine EC80. inhibition, % at 10 µM. 2% of 340,000 active; in the data active = inhibition above about 30%; inactive = below that, where a call was filed
#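 Antagonism is scored as inhibition of an EC80 dopamine-evoked calcium signal in a force-coupled, tetracycline-inducible HEK293 T-REx D2 line, with compound present 180 s before agonist.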
# D2 PAM-2: positive allosteric modulators of human D2 dopamine receptor | HEK293 T-REx D2, calcium flux, EC20 dopamine potentiation | potentiation, % at 10 µM | 0.34% of 340,000 active | AID 485347;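 active = potentiation over 3 SD above the plate norm, cut at about 30% in these data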
#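 Tetracycline-induced Hek293 Trex D2 cells, force-coupled to calcium, loaded with no-wash calcium dye. Compound added with 180 s kinetic read for agonism, then EC20 dopamine and a further 180 s read for potentiation.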
# A number is an active result; – = inactive; ? = inconclusive; · = no result given.
SMILES,D2 PAM-1,D2 ag-1,D2 ag-2,D2 antag,D2 PAM-2
C/C(=N\NC(=O)c1ccc(C)cc1C)c1ccc2c(c1)OCO2,–,–,–,–,–
CCOC(=O)C1CCN(S(=O)(=O)c2cnc[nH]2)CC1,–,–,–,34.9,–
O=C(Nc1ccc(Cc2ccncc2)cc1)C1CCC(N2C(=O)C3CCCCC3C2=O)CC1 (stereo unspecified),–,–,–,–,–
Cc1cc(NS(=O)(=O)c2ccccc2)cc(Cl)c1O,88.1,–,?,–,–
CC(=O)/C(C[N+]1(C)CCCCC1)=N\O,–,–,–,44,·
Cc1ccc(N(CC(=O)Nc2cc(C)ccc2C)S(=O)(=O)c2c(C)noc2C)cc1,·,–,·,·,–
CCn1c(CC2C(=O)N(C)c3ccccc32)nc2ccccc2c1=O (stereo unspecified),·,–,·,·,–
CC1=Nc2ccc(Br)cc2C(c2ccccc2)N1CC(=O)NN (stereo unspecified),–,–,–,36,–
O=C(NC1CC2CCC(C1)N2Cc1ccccc1)c1ccccc1Br (stereo unspecified),–,–,–,67.5,–
O=C(Nc1nc2ccccc2[nH]1)c1ccc(OC(F)F)cc1,–,–,–,–,–
CCc1ccccc1NC(=O)NC1CCCCC1,–,·,–,·,·
NC(=O)C1CCN(S(=O)(=O)c2cccc(S(=O)(=O)N3CCCCC3)c2)CC1,–,–,–,70,–
CCOCCCN(C)C1CCN(C(=O)c2oc3ccccc3c2NC(=O)COc2ccc(F)cc2)CC1,–,–,–,50,–
O=C(CCC(=O)N1CCOc2ccc(Cl)cc21)NCCCN1CCN(Cc2ccccc2)CC1,–,–,–,41,–
COc1ccc(OC)c(NCc2nnc(-c3ccccc3)o2)c1,–,–,–,–,–
COc1cccc(NC(=S)N(CCCN2CCCC(C)C2)Cc2cccs2)c1 (stereo unspecified),–,–,–,59.1,–
Cc1nn(-c2ccc3nncn3n2)c(C)c1CCC(=O)Nc1ccc(OC(F)(F)F)cc1,·,–,·,·,–
Cc1cccc(Cn2nnc3c(=O)[nH]c(C4CCN(C(=O)c5ccc(F)cc5)CC4)nc32)c1,·,–,·,·,–
Cc1ccc(S(=O)(=O)N(C)Cc2ccccc2)cc1C(=O)N1CCCCC1,–,–,–,–,–
CC(C)CCNC(=O)Cc1ccccc1[N+](=O)[O-],–,–,–,–,33
COc1ccccc1C(=O)NC1CC2CCC(C1)N2Cc1ccccc1 (stereo unspecified),–,–,–,89.4,–
CCN1C(=O)C2(c3ccccc31)c1c(oc3ccccc3c1=O)C(=O)N2CCOC (stereo unspecified),·,–,·,·,–
CCCCCn1c(CN2CCCCC2CC)nc2c1c(=O)n(C)c(=O)n2C (stereo unspecified),–,–,–,–,54.5
Cc1ccc(CNc2nc3ccccc3n3nnnc23)cc1,52,–,–,–,–
C/C(=N\NC(=S)NCC(C)(C)C)c1cc(F)cc(F)c1O,–,–,–,37,–
SMILES,D2 PAM-1,D2 ag-1,D2 ag-2,D2 antag,D2 PAM-2
CCOC(=O)Cc1c(C)nc2c(-c3ccccc3)c(-c3ccccc3)[nH]n2c1=O,–,–,–,–,–
C#CCn1c(=NC(=O)c2ccc(S(=O)(=O)N3CCCc4ccccc43)cc2)sc2cc(S(N)(=O)=O)ccc21,–,–,–,48,–
CC1(C)CC(=O)C2=C(C1)N1C(=C(C#N)C2c2ccccc2Cl)N=C(N)c2ccccc21 (stereo unspecified),–,–,–,36,–
O=C(NCCCN1CCCCC1)c1ccc2c(c1)NC(=O)c1ccccc1S2,–,–,–,–,–
COc1ccc(/C(N)=N/OC(=O)c2cccs2)cc1OC,71,–,42,–,–
CCCCc1nc(NCCO)c(C#N)c2c1CCCC2,–,–,–,48.2,–
CCNC(=S)N(CCc1c(C)[nH]c2ccc(Cl)cc12)Cc1cccnc1,–,–,–,–,–
COc1ccccc1NC(=O)N1CCCC1C(=O)Nc1nnc(C(C)C)s1 (stereo unspecified),–,–,–,–,–
Cc1ccc(CN2CCC(C(=O)c3ccc(F)cc3)CC2)cc1,–,·,–,·,·
CC(=O)Nc1ccc(NC(=O)CCS(=O)(=O)c2ccc3c(c2)oc(=O)n3C)cc1,–,–,–,–,–
COC(=O)/C(=C/c1ccccc1)NC(=O)c1ccco1,–,–,–,39,–
COc1ccc(S(=O)(=O)NNc2nc(C)cc(C)n2)cc1Br,–,–,–,52,–
O=C(Nc1cccc(F)c1)NC1CCN(Cc2ccccc2)CC1,–,–,–,89,–
CCS(=O)(=O)N1CCc2cc(C(=O)N3CCN(c4cccc(C(F)(F)F)c4)CC3)ccc21,·,–,·,·,–
CC(Sc1nnnn1C1CC1)C(=O)N1CC(=O)Nc2ccccc21 (stereo unspecified),–,–,–,47.0,–
COC(=O)C1=C(C(=O)OC)C(C(=O)OC)C(C(=O)OC)C(C(=O)OC)(C(=O)OC)C(C(=O)OC)=C1C(=O)OC (stereo unspecified),–,·,–,·,·
O=C(CCN1C(=O)CSc2ccccc21)Nc1cccc(C(F)(F)F)c1,–,–,–,–,–
Cc1ccc(C(=O)Nc2c(C)cc(-c3ccccc3)oc2=O)cc1,–,–,–,31,–
COCCCNC(=O)CN(c1cc(Cl)ccc1OC)S(=O)(=O)c1ccc(C)c([N+](=O)[O-])c1,–,–,–,–,–
O=C(COc1ccc(Cl)cc1)Nc1ccc2c(c1)CCC2,–,–,–,39,–
O=C(CC1COc2ccccc2O1)NCCc1ccccc1 (stereo unspecified),–,–,–,–,–
Cc1cccc(S(=O)Cc2ccc(C(=O)NC3CCCCCC3)o2)c1 (stereo unspecified),·,–,·,·,–
Cc1ccc(Cl)cc1NC(=O)COC(=O)c1ccc(N2CCCC2)c([N+](=O)[O-])c1,·,–,·,57.2,–
COc1ccc(Cl)cc1NC(=O)NCC1CCN(Cc2cc(C)ccc2C)CC1,–,–,–,55,–
CCc1cc2c(NC(Cc3c[nH]c4ccccc34)C(=O)O)nc(C)nc2s1 (stereo unspecified),–,–,–,34.2,–
SMILES,D2 PAM-1,D2 ag-1,D2 ag-2,D2 antag,D2 PAM-2
CCOC(=O)CNC(=O)CSc1nnc(-c2ccco2)n1Cc1ccco1,–,–,–,–,–
O=C(N/N=C/c1cc2c(cc1Br)OCO2)c1cc2ccccc2o1,–,–,–,80,–
CCn1cc(C(=O)O)c(=O)c2cc(F)c(N/N=C/c3ccccc3[N+](=O)[O-])cc21,–,–,–,30.0,–
COc1ccc(-n2c(SCc3ccccc3F)nc3c([nH]c4ccccc43)c2=O)cc1,·,–,·,·,–
O=C(CN1CCN(c2ccccc2)CC1)Nc1cccc(C(F)(F)F)c1,–,–,–,–,–
CCCCN(C(=O)C1CC(=O)N(c2ccc(C)cc2)C1)c1c(N)n(CCC)c(=O)[nH]c1=O (stereo unspecified),–,–,–,38,–
COc1ccc(-c2noc(CN(C)S(=O)(=O)c3ccc(Cl)cc3)n2)cc1OC,–,–,–,–,45
COc1cc(N=c2ssnc2Cl)cc(OC)c1,–,–,–,–,35
